USP2a inh = blocks human ubiquitin-specific protease USP2a; O75604; USP2 core, Ub-CHOP2 coupled fluorogenic reporter, 485/531; Potency, µM (top dose mostly 38.3 µM), for inactives: at the top dose activity change, negative = inhibition, usual class: inhibitors; actives 0.01% (n = 330,000); AID 463254;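 also: plate controls were DMSO wells for no effect and full inhibition by NEM control for full effect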
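Deubiquitinase activity read as fluorescence (485/531 nm) after Ub-CHOP2 cleavage activates the enterokinase reporter on its substrate; USP2 core 10nM, Ub-CHOP2 and substrate 25nM each, 30min compound preincubation then 60min RT; data normalized to NEM, curves fitted.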
RGS4 inh = inhibitors of human regulator of G protein signaling 4. P49798. Transcreener GDP fluorescence polarization, RGS4-accelerated GTP hydrolysis. Potency, µM (top dose mostly 114 µM), for the others: at the top dose activity change, negative = inhibition, hits mostly inhibitors. actives 0.039% (n = 390,000). AID 504845; also: nearly all actives have a fitted effect of over 75% in size
Target sequence (P49798 whole entry, looked up): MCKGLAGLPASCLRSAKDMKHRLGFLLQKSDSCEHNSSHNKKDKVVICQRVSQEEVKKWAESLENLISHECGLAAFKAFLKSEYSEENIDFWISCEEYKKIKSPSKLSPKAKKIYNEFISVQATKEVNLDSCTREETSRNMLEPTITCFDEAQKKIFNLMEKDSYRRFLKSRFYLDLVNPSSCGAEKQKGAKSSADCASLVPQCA
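MLSMR compounds (23 nl, pin-transferred) preincubated 10 min at room temperature with a 500nM (2x) first reagent, then RGS4 at 900nM (2x) plus Transcreener GDP mix added; fluorescence polarization (620/688 nm) read before and after 90 min at 30 °C.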
rTrxR1 inhibitor = inhibitors of rat thioredoxin reductase 1; actives 1% (n = 390,000); Potency, µM (doses to about 114 µM), without a hit: top-dose activity change, negative = inhibition, hits mostly inhibitors; recombinant rTrxR1, NADPH fluorescence consumption, selenite substrate; O89049; also: nearly all actives have a fitted effect of over 65% in size
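Rat TrxR1 (90 nM in the dispensed reagent) was pre-reduced with 400 uM NADPH for 5 min at room temperature, then incubated with compound for 15 min. After 400 uM selenite was added, NADPH fluorescence (Ex 340/Em 450 nm) was followed for 8 min.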
TrxR1 substrate = rat thioredoxin reductase 1 substrate activity; purified TrxR1 substrate turnover, NADPH consumption readout; Potency, µM (doses to about 114 µM), for the others: at the highest dose activity change, negative = substrate turnover; actives 0.01% (n = 390,000); AID 588456; also: nearly all actives have a fitted effect of over 50% in size
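Rat TrxR1, dispensed at 90 nM, was prereduced with 400 uM NADPH (final) for 5 min at ~22 deg C, then incubated with compound 15 min before 400 uM selenite. A first-read NADPH fluorescence drop versus no-compound background flagged substrates.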
Eya2 inh = Eya2 (human) phosphatase inhibition; O00167; recombinant Eya2, OMFP fluorescence dephosphorylation (OMFP is methylfluorescein phosphate); Potency, µM (top dose mostly 76.9 µM), for the others: at the top dose activity, negative = inhibition, hits mostly inhibitors; actives 0.006% (n = 330,000); AID 488837
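Eya2 (0.2 uM) preincubated 10 min at ambient with compound, then OMFP substrate added at 50 uM; 10 min reaction in 50 mM HEPES pH 7.5, 50 mM NaCl, 5 uM MgCl2, 0.05% BSA, 1 mM DTT. Fluorescence read at Ex 485/Em 525 nm.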
GALK inhibitor = blocks human galactokinase activity; P51570; Purified GALK, Kinase-Glo residual ATP luminescence; Potency, µM (series often up to 57.5 µM), inactives show at the top dose activity change, negative = inhibition, actives largely listed as inhibitors; actives 0.007% (n = 270,000)
Target sequence (P51570 whole entry, looked up): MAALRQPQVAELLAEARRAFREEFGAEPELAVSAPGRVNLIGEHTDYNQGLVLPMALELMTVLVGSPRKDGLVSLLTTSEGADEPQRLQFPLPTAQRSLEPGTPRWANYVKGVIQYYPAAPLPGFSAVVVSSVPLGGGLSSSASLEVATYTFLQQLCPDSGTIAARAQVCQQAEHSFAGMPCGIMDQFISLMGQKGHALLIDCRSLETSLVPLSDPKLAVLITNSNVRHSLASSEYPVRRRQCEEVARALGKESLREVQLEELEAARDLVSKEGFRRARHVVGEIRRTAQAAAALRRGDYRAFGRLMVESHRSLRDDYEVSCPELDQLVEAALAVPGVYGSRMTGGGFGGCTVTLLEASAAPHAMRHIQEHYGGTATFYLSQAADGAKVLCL
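ATP-depletion format; final 35 uM ATP, 100 uM D-galactose, 5 nM enzyme; pH 8.0 HEPES/Mg2+ buffer; 60 min RT; luminescence read 10 min after detection reagent.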
The depositor's hits bear a star; i = inactive; u = inconclusive; x = no result shown; ! = repeats disagree; [ ] = dose if it differs, or a comment. An excerpt weighted towards active compounds, which were near 1% of everything screened. Calls follow the shape of the dose curve; as a rule, active = well fitted curve in the direction sought with a large enough effect; inconclusive = small, poorly fitted or top-dose-only effect, or another doubt; inactive = no such curve, though single readings can be large; an effect the other way counts as inactive or inconclusive. Unless noted, % is scaled to controls: 0 for no effect and ±100 for the full control effect; potency is read from the fitted curve at half-maximal effect.

SMILES | USP2a inh | RGS4 inh | rTrxR1 inhibitor | TrxR1 substrate | Eya2 inh | GALK inhibitor
COC(=O)CNC(=O)Cn1ccc2ccccc2c1=O | 1% | 8% | 11%[57.1 µM] | 10%[57.1 µM] | -7% | 3%
CCc1c(C)c2ccc(O)c(CN3CCCC3)c2oc1=O | 4% | 5% | 22µM* | i | 10% | 2%
N#C/C(=C\c1cccc(O)c1)C(=O)N1CCCCC1 | 1% | -29% | u | 1% | -5% | -2%
C=CCN1c2ccc(Br)cc2C(=O)CS1(=O)=O | -1% | -4% | 7.1µM* | 4% | -4% | x
Cc1cnc2c(C)cccc2c1C | x | x | 8% | 7% | x | x
O=C(NCc1ccco1)[C@@H]1CCCN1C(=O)c1cccs1 | -1% | 55% | 79µM* | 4% | 5% | 1%
CC(=O)c1cccc(NC(=O)COc2ccccc2C(=O)Nc2ccccc2)c1 | x | x | u | 1% | x | x
COC(=O)C1=C[C@@H](C(=O)OC)[C@@H]2C3=C(C(=O)C2(C)C)[C@H](C)n2c(=O)n(-c4ccccc4)c(=O)n2[C@@H]3C1 | x | -20% | 56µM* | 10% | x | x
Cc1ccccc1C(=O)N1CCC(C(=O)N2CCN(c3ncccn3)CC2)CC1 | 1% | 6% | 9% | 3% | 7% | x
Cc1ccc(Cn2c(/C=C/c3ccco3)nc3ccccc32)cc1 | 0% | -40% | 7% | -2% | -19% | 0%
CC(=O)OCC(NC(=O)C1CCCN1C(=O)OC(C)(C)C)C1OC(n2ccc(=O)[nH]c2=O)C(OC(C)=O)C1OC(C)=O (stereo not drawn) | x | 6% | 13%[57.1 µM] | 1% | x | x
CN(C)c1ccc(/C=C/c2ccc3cc(F)ccc3n2)cc1 | x | x | -2% | 8% | x | x
CCOc1ccccc1NC(=O)CSc1ccc(-c2ccco2)nn1 | 0% | u | 35µM* | -3% | -1% | -3%
CCOc1cc(NS(=O)(=O)c2ccccc2)c(OCC)cc1NC(=O)c1ccco1 | -2% | -18% | 71µM* | -2% | -20% | -2%
CCCCCCC/C=C\CCCCCCCCC(=O)O | x | 24µM* | u | u | -2% | x
CCOC(=O)N1CCN(C(=O)CN2C(=O)/C(=C\c3cccc(OC)c3)SC2=S)CC1 | x | 15% | 13% | 10% | x | x
Cc1ccc(CNC(=O)C2CCN(S(=O)(=O)c3cccs3)CC2)o1 | 2% | -33% | 8.9µM* | 1% | -6% | 2%
O=C(O)c1ccc(NC(=O)c2cc3c([nH]c2=O)CCCC3=O)cc1 | x | x | 5% | -2% | x | x
CCOc1ccc(NC(=O)c2oc3ccccc3c2NC(=O)c2c(F)cccc2F)cc1 | x | -6% | 56µM* | 19% | x | x
Cc1ccc(S(=O)(=O)/N=C2/NC(=O)/C(=C\c3cc(Br)cc(Br)c3O)S2)cc1 | -22% | u | -24% | -12% | u | u
O=C(CCS(=O)(=O)c1ccc(Br)cc1)Nc1cc(F)ccc1F | -1% | -12% | 35µM* | -1% | 2% | 2%
COC(=O)Cc1c(C)c2ccc3c(c2oc1=O)CN(Cc1ccccc1Cl)CO3 | x | 4% | u | i | x | x
O=C1C(Cl)=C(NS(=O)(=O)c2ccc([N+](=O)[O-])cc2)C(=O)c2ccccc21 | 4% | -23% | 0.79µM* | -13% | u | -1%
COc1cccc(-c2nc(CS(=O)(=O)CC(=O)NC3CCCc4ccccc43)c(C)o2)c1 (stereo not drawn) | -3% | -17% | 10µM* | 5%[57.1 µM] | 7% | 1%
Cc1ccc(O)c(NC2=C(Cl)C(=O)N(Cc3ccccc3)C2=O)c1 | -2% | u | 10µM* | -4% | -9% | -4%
SMILES | USP2a inh | RGS4 inh | rTrxR1 inhibitor | TrxR1 substrate | Eya2 inh | GALK inhibitor
COc1ccc(N2CCN(C3CC(=O)N(C)C3=O)CC2)cc1 (stereo not drawn) | -1% | -16% | 1% | -1% | 5% | -2%
Cc1ccc(N2C(=O)[C@@H]3[C@H](C2=O)C2c4ccccc4C=CN2[C@@H]3C(=O)c2ccco2)c(C)c1 (stereo partly drawn) | 2% | -34% | 14µM* | -16% | -17% | 1%
CCCCC/C=C\C/C=C\C/C=C\C/C=C\CCCCCC(=O)O | x | 460%[56.9 µM] | x | x | x | x
COc1ccc(C(NC(=O)c2ccco2)c2ccc(OC)c(OC)c2)cc1 (stereo not drawn) | 1% | -11% | 17%[57.1 µM] | 10%[57.1 µM] | -1% | -1%
COc1cc2c(cc1OC)CN(CCOc1ccc(Br)cc1)CC2 | 2% | 1% | 15% | -3% | -3% | 1%
O=[N+]([O-])c1cccc2[nH]cnc12 | x | x | -1% | -6% | x | x
COC(C/C=C/C(=O)[C@H](C)OCc1ccccc1)OC | x | -46% | 45µM* | -8% | x | x
Cc1sc2nc(CN3CCCCC3)nc(Cl)c2c1C | 7% | 5% | 32µM* | 2% | -1% | 0%
CC(C)Cn1c(N)c(C(=O)COC(=O)c2cc(-c3ccco3)nc3ccccc23)c(=O)n(C)c1=O | -19% | u | 2.8µM* | 14% | 19% | -1%
O=C(O)/C=C/C(=O)Nc1ccc(O)cc1 | -1% | -18% | 71µM* | -1% | -29% | x
